# From PubChem BioAssay
# IP6K1 inh: inhibitors of human IP6K1; Q92551; IP6K1 kinase, ADP-Glo luminescence, 2 h; stronger effect = lower value; activity change, % (series mostly up to about 58 µM); hit rate 0.81% among 140,000; in the data active = activity change below about -25%; note: % is set by controls: 0 for no effect and ±100 for the full control effect
#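 ADP-Glo luminescence measures ADP made by human IP6K1 during a 2 h RT reaction with ATP/IP6 (mix at 1.3 mM/130 uM); top library doses 57.5 and 19.1 uM final.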
# KDM5B inhibitor: inhibitors of human KDM5B histone demethylase | Q9UGL1 | KDM5B demethylase, FDH-coupled NADH fluorescence (FDH is formaldehyde dehydrogenase) | Potency, µM (series often up to 57.7 µM), hits mostly inhibitors | hit rate 2.6% among 220,000; note: potency is the fitted concentration of half-maximal effect; 0% is about no effect; nearly all actives have a fitted effect of over 70% in size
# Target sequence (Q9UGL1 whole entry, looked up): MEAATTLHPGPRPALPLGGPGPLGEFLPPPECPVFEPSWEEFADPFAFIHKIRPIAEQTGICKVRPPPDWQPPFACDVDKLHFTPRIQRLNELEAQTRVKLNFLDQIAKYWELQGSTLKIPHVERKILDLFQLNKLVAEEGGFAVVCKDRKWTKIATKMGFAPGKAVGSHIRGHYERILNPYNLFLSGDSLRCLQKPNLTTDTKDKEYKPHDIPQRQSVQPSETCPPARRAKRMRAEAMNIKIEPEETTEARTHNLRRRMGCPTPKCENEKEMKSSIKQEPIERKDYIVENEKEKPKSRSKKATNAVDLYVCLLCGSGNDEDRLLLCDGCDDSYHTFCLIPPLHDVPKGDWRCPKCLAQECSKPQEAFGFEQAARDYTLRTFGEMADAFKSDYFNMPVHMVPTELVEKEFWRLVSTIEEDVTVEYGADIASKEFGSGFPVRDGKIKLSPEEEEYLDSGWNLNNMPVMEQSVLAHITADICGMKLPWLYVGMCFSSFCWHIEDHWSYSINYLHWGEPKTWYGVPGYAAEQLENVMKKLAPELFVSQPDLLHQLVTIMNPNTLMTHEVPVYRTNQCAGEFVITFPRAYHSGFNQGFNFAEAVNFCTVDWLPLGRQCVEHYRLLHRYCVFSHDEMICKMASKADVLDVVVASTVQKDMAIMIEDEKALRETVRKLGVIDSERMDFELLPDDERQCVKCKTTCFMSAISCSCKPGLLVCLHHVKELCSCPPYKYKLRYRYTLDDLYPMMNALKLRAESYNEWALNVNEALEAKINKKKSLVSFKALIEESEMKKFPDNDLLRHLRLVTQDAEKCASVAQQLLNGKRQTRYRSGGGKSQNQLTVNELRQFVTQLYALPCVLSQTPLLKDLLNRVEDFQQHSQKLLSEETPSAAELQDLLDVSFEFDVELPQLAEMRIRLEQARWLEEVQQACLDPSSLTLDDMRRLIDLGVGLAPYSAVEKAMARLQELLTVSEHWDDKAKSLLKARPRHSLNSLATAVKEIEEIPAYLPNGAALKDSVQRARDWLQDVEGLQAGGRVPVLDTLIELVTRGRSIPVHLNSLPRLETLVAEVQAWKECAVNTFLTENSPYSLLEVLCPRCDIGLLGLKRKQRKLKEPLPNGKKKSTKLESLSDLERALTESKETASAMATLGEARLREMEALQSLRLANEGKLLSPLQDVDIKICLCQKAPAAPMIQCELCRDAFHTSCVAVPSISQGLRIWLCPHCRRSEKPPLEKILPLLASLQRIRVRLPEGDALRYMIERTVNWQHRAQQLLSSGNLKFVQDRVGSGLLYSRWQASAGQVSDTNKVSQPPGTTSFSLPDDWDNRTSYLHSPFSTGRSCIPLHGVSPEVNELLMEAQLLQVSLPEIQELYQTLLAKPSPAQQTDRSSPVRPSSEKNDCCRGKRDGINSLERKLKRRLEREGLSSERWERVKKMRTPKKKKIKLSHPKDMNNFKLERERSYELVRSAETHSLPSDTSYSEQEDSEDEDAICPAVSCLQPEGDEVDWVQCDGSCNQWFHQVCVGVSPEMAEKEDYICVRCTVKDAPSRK
#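 KDM5BΔAP (200 nM final) in 50 mM HEPES pH 7.5, 0.01% Tween-20 was preincubated 10 min at RT with compound over a concentration range. Substrate mix (H3K4me3 12.5 µM, α-KG 25 µM, Fe²⁺, ascorbate, NAD⁺, FDH) was added, and NADH fluorescence change over 30 min gave dose-response curves.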
# SNCA expr inh: reduces expression of the alpha-synuclein gene | HEK-293 SNCA-luciferase knock-in, luminescence, 24 h | Potency, µM (highest dose often 57.2 µM), without a hit: top-dose activity change, negative = inhibition, hits mostly inhibitors | hit rate 0.17% among 140,000;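 note: potency is the fitted concentration of half-maximal effect; plate controls were DMSO cells for no effect and cell-free wells for full effect; nearly all actives have a fitted effect of over 45% in size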
# SNCA viab count: counter-screen for SNCA expression inhibitors: cell viability. HEK-293-SNCA-luc viability, GF-AFC fluorescence, 24 h. Potency, µM (titrated, usually from 57.1 µM), for the others: at the highest dose activity change, negative = cytotoxicity, actives largely listed as cytotoxic. hit rate 0.12% among 150,000. AID 1671193;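 note: potency is the fitted concentration of half-maximal effect; 0% = DMSO-treated cells and -100% = medium-only wells without cells; nearly all actives have a fitted effect of over 30% in size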
#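 HEK-293-SNCA-luc cells (1500/well) plated 24 h, then exposed 24 h to a dilution series; GF-AFC added 30 min at 37C, fluorescence 405/540 nm; normalised to medium-only and DMSO wells, Hill fit.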
# Starred values were filed as active, the others as inactive; i = inactive; ? = inconclusive; nt = no result given; [ ] = remark or other dose. This is a sample that favours compounds with a hit; in the whole collection about 2.8% have one here. Unless noted, calls come from the whole dose curve; as a rule, active = well fitted curve in the direction sought with a large enough effect; inconclusive = small, poorly fitted or top-dose-only effect, or another doubt; inactive = no such curve, though single readings can be large; an effect the other way counts as inactive or inconclusive.
SMILES,IP6K1 inh,KDM5B inhibitor,SNCA expr inh,SNCA viab count
COc1ccccc1-c1ccc(CN2CCCCC2C(=O)NC(C)C)cc1 (stereo not drawn),10.7,nt,nt,nt
Cc1ccc([S+](=O)([O-])NC2CCN(Cc3cccc(-c4ccc(F)c(F)c4)c3)CC2)cc1,0.6,nt,-37.1%,-27.1%
Cc1cc(C)c(CNC(=O)c2nc(-c3ccc(CN(C)C)cc3)cc3c2ccn3C(C)C)c(=O)[nH]1,-8.3,28.2µM*,-5.6%,?
Cc1cnc(C)c(N2CCC(COc3cnc4c(ccn4CC(N)=O)c3)CC2)n1,8.0,35.5µM*,?,-2.1%[87.6 µM]
CN(C)c1ccc(-c2ccnc(N[C@H]3CO[C@H]4[C@@H]3OC[C@H]4OC(=O)NCc3ccccc3)n2)cc1,2.9,28.2µM*,-22.0%,-6.4%
c1ccc(CN2CCNc3cc(-c4cccnc4)ncc3C2)cc1,-20.4,31.6µM*,32.5%[87.6 µM],-9.4%[87.6 µM]
CCn1c(=N)n(CCOc2ccc(Br)cc2)c2ccccc21,24.8,i,25.1µM*,?
Cn1cccc1C(=O)N1CCc2nc3cc[nH]n3c(=O)c2C1,10.6,31.6µM*,-3.3%,15.1%
CC(C)CC(NC(=O)C1CC1)c1cccs1 (stereo not drawn),nt,i,nt,nt
CN(C)C[C@@H]1CN(c2ncccn2)C[C@H]1NC(=O)c1cnccn1,20.0,25.1µM*,-0.8%,4.5%
Cn1ncc2c(C(=O)NCC(F)F)cc(-c3ccc(C(F)(F)F)cc3)nc21,-4.9,nt,nt,nt
CN(C)C[C@@H]1CN(c2ncccn2)C[C@H]1NC(=O)c1cnn(C)c1,-0.3,28.2µM*,7.7%,5.7%
O=C(c1ccc(-c2ccc(N3CCCCC3)nc2)cc1)N1CCCC1,-6.9,28.2µM*,21.1%,-2.4%
COCC(=O)N1CCCN(Cc2cccnc2)c2ccccc21,-5.5,i,38.7%,-9.2%
c1ccc(CNCCN2CCCC2)cc1,nt,i,nt,nt
c1ccc(C2=Nn3c(nnc3-c3cnccn3)SC2)cc1,nt,i,nt,nt
CN1CCN(C(=O)c2ccc(-c3ccc(N4CCSCC4)nc3)cc2)CC1,-10.9,28.2µM*,64.7%,-12.4%
O=c1ncn(Cc2ccccc2)c2ccc(-c3cccnc3)nc12,1.3,i,1.0%[87.6 µM],-6.5%[87.6 µM]
O=C(Nc1ccc(Cl)cc1)N1CCCC(c2nn(-c3ccccn3)c(=O)[nH]2)C1 (stereo not drawn),-3.0,nt,?,2.8%
Cc1ccc(-c2cc3c(=O)n(CCNC(=O)c4ccc(N(C)C)cc4)ccn3n2)c(C)c1,-0.1,28.2µM*,95.0%,0.2%
CCCn1c(SCc2ncc(-c3cccc(Cl)c3)o2)n[nH]c1=O,nt,i,nt,nt
CCC(=O)N1Cc2ccccc2CC2(CCCCN2CC)C1 (stereo not drawn),-11.0,100µM*,-1.7%[87.6 µM],-9.2%[87.6 µM]
COc1ccc(OC)c([S+](=O)([O-])c2nnn3c2nc(N2CCOCC2)c2ccccc23)c1,14.0,i,19.8%,1.6%
COCC(=O)N[C@H]1CO[C@H]2[C@@H]1OC[C@@H]2Nc1nccc(-c2ccc(OC)cc2)n1,0.5,35.5µM*,19.0%[87.6 µM],-5.2%[87.6 µM]
O=C(Nc1ccccc1Cl)C1CCN(c2ncnc3onc(-c4ccc(F)cc4)c23)CC1,nt,i,nt,nt
SMILES,IP6K1 inh,KDM5B inhibitor,SNCA expr inh,SNCA viab count
C=CCNC(=O)N[C@H]1CO[C@H]2[C@@H]1OC[C@@H]2Nc1nccc(-c2ccc(OC)cc2)n1,-6.1,35.5µM*,?,-5.3%[87.6 µM]
CSC1=N/C(=C\c2cccc(OCc3ccccc3)c2)C(=O)S1,nt,i,nt,nt
COc1ccc(-c2cc3c(=O)n(CCNC(=O)c4ccc(C)s4)ccn3n2)cc1,5.5,i,54.6%,-4.4%
O=C(NC1CCNCC1)c1cc(C2CC2)nc2onc(C3CCCN3)c12 (stereo not drawn),-4.4,79.4µM*,-14.1%,7.6%
O=C(NC1CCCC1)c1ccc2nnc(-c3cncc(Cl)c3)n2c1,9.6,100µM*,6.8%,-5.0%
COc1ccc(C(=O)Nc2ccc3c(c2)CN(Cc2ccc(F)cc2)C(=O)C(C)O3)c(OC)c1 (stereo not drawn),-11.2,31.6µM*,?,?
COc1ccc(F)cc1-c1ccc(CN2CCCCC2C(=O)NCc2ccccc2F)cc1 (stereo not drawn),4.9,nt,nt,nt
COc1ccc(C(c2cc(C)sc2NC(=O)c2ccco2)N2CCC(C)CC2)cc1OC (stereo not drawn),nt,i,nt,nt
OCc1ccc(-c2ccc3nnc(-c4ccccn4)n3n2)cc1,-11.7,31.6µM*,5.8%[87.6 µM],7.4%[87.6 µM]
COc1ccc(CN2CCCN(C(=O)c3nn(-c4ccccc4)c(=O)c4ccccc34)CC2)cc1,nt,i,nt,nt
CCOC(=O)NC(Nc1cccc(F)c1)(C(=O)OCC)C(F)(F)F (stereo not drawn),nt,i,nt,nt
CCOc1ccc(-c2cc3c(=O)n(CCNC(=O)c4cccc5[nH]ccc45)ccn3n2)cc1,-1.0,28.2µM*,88.1%,-15.4%
O=C(NCC1CCCO1)c1ccc2oc(-c3ccc(C(F)(F)F)cc3)nc2c1 (stereo not drawn),-1.2,25.1µM*,87.7%,-3.0%
CCOc1ccc(C2CC(=O)NC(NC(=O)c3ccc(C)cc3)=N2)cc1 (stereo not drawn),0.2,i,-0.3%,1.8%
CCN(C(=O)CCl)C1CCCCC1,nt,i,nt,nt
CCCc1noc(-c2cccn3c(CNC(=O)c4cc(Cl)ccc4F)nnc23)n1,12.0,22.4µM*,?,4.7%
O=C1COc2ccc(-c3ccc4c(c3)OCO4)nc2CN1Cc1ccc(C(F)(F)F)cc1,-0.2,31.6µM*,10.4%,9.6%
COc1cc(C#N)cc(Cl)c1OCc1ccccc1C#N,nt,i,nt,nt
O=C(NC1CCN(c2nnc3ccccn23)CC1)c1ccc(Cl)s1,5.7,25.1µM*,-6.0%,?
CC(=O)N1CCN(c2ccnc(-c3nnc(C)n3-c3ccccc3)c2)CC1,5.6,35.5µM*,33.4%[87.6 µM],9.7%[87.6 µM]
Cc1noc(C)c1S(=O)(=O)N1CCc2nc3cc(-c4ccccc4)[nH]n3c(=O)c2C1,6.1,28.2µM*,?,3.3%
CCc1ccc(N2CC(c3noc(-c4ccc(OC)c(F)c4)n3)CC2=O)cc1 (stereo not drawn),33.7,31.6µM*,30.1%,7.5%
Cc1noc([C@@H]2CN(C(=O)c3c[nH]c4ccccc34)C[C@H]2CO)n1,-5.7,i,19.5%,-22.6%
COc1ccc(NC(=O)Cn2c(N(C)Cc3ccccc3)nc(C)cc2=O)cc1OC,5.2,i,?,-13.7%
NC(=O)Cn1ccc2cc(OCC3CCN(C(=O)CC4CC4)CC3)cnc21,-11.7,35.5µM*,10.8%[87.6 µM],1.0%[87.6 µM]
CCc1nnc(SCC(=O)N(C)CCOc2ccc(Br)cc2)n1C,nt,i,nt,nt
CCOc1ccccc1NC(=O)c1cc2n(n1)CC(c1ccc(Cl)cc1)OC2 (stereo not drawn),-2.2,22.4µM*,-1.1%,2.6%
CN1CCCC2(CCN(C(=O)c3cc(=O)[nH]c4ccc(F)cc34)C2)C1=O (stereo not drawn),-13.8,25.1µM*,?,4.1%
